Results as given in publication PMC11062922 (Nature Chemical Biology, 2023).
Like-named read-outs stand apart in the source and are kept apart here.

What was measured:
[1] = test system: CHEK1; conditions: read-out: apparent Kd, n = 1
[2] = test system: ERN1; conditions: read-out: apparent Kd, n = 1
[3] = compound concentrations:100 nM and 1000 nM (sheet 'Lestaurtinib' of Supplementary Table 1),run:Lestaurtinib_02601_R1,Plate:MR018
[4] = compound concentrations:100 nM and 1000 nM (sheet 'Lestaurtinib' of Supplementary Table 1),run:Lestaurtinib_02601_R3,Plate:MR018
[5] = compound concentrations:100 nM and 1000 nM (sheet 'Lestaurtinib' of Supplementary Table 1),run:Lestaurtinib_02606_R1,Plate:MR019
[6] = compound concentrations:100 nM and 1000 nM (sheet 'Lestaurtinib' of Supplementary Table 1),run:Lestaurtinib_02606_R2,Plate:MR019
[7] = compound concentrations:100 nM and 1000 nM (sheet 'Lestaurtinib' of Supplementary Table 1),run:Lestaurtinib_02606_R3,Plate:MR019
[8] = compound concentrations:100 nM and 1000 nM (sheet 'Lestaurtinib' of Supplementary Table 1),run:Lestaurtinib_02624_R2,Plate:MR020
[9] = compound concentrations:100 nM and 1000 nM (sheet 'Lestaurtinib' of Supplementary Table 1),run:Lestaurtinib_02624_R3,Plate:MR020
[10] = compound concentrations:100 nM and 1000 nM (sheet 'Lestaurtinib' of Supplementary Table 1),run:Lestaurtinib_02724_R3,Plate:MR021
[11] = compound concentrations:100 nM and 1000 nM (sheet 'Lestaurtinib' of Supplementary Table 1),run:Lestaurtinib_02741_R1,Plate:MR023
[12] = compound concentrations:100 nM and 1000 nM (sheet 'Lestaurtinib' of Supplementary Table 1),run:Lestaurtinib_02748_R3,Plate:MR024

Substance: Lestaurtinib
- potency estimated from few doses [1, 3]: 98 nM
- potency estimated from few doses [1, 4]: 78.8 nM
- potency estimated from few doses [1, 5]: 88.5 nM
- potency estimated from few doses [1, 6]: 74.1 nM
- potency estimated from few doses [1, 7]: 97 nM
- potency estimated from few doses [1, 8]: 93 nM
- potency estimated from few doses [1, 9]: 79 nM
- potency estimated from few doses [1, 10]: 92 nM
- potency estimated from few doses [1, 11]: 88 nM
- potency estimated from few doses ([1]; compound concentrations:100 nM and 1000 nM (sheet 'Lestaurtinib' of Supplementary Table 1),run:Lestaurtinib_02748_R1,Plate:MR024): 69.5 nM
- potency estimated from few doses [1, 12]: 80.1 nM
- potency estimated from few doses ([1]; compound concentrations:100 nM and 1000 nM (sheet 'Lestaurtinib' of Supplementary Table 1),run:Lestaurtinib_02752_R1,Plate:MR025): 75.5 nM
- potency estimated from few doses ([1]; compound concentrations:100 nM and 1000 nM (sheet 'Lestaurtinib' of Supplementary Table 1),run:Lestaurtinib_02765_R2,Plate:MR026): 98.7 nM
- potency estimated from few doses ([1]; compound concentrations:100 nM and 1000 nM (sheet 'Lestaurtinib' of Supplementary Table 1),run:Lestaurtinib_02765_R3,Plate:MR026): 75.5 nM
- potency estimated from few doses ([1]; compound concentrations:100 nM and 1000 nM (sheet 'Lestaurtinib' of Supplementary Table 1),run:Lestaurtinib_02766_R1,Plate:MR027): 92 nM
- potency estimated from few doses ([1]; compound concentrations:100 nM and 1000 nM (sheet 'Lestaurtinib' of Supplementary Table 1),run:Lestaurtinib_02766_R2,Plate:MR027): 71.2 nM
- potency estimated from few doses ([1]; compound concentrations:100 nM and 1000 nM (sheet 'Lestaurtinib' of Supplementary Table 1),run:Lestaurtinib_02766_R3,Plate:MR027): 82.7 nM
- potency estimated from few doses ([1]; compound concentrations:100 nM and 1000 nM (sheet 'Lestaurtinib' of Supplementary Table 1),run:Lestaurtinib_02768_R1,Plate:MR028): 82.7 nM
- potency estimated from few doses ([1]; compound concentrations:100 nM and 1000 nM (sheet 'Lestaurtinib' of Supplementary Table 1),run:Lestaurtinib_02768_R3,Plate:MR028): 86.1 nM
- potency estimated from few doses ([1]; compound concentrations:100 nM and 1000 nM (sheet 'Lestaurtinib' of Supplementary Table 1),run:Lestaurtinib_02795_R1,Plate:MR022): 89.5 nM
- potency estimated from few doses ([1]; compound concentrations:100 nM and 1000 nM (sheet 'Lestaurtinib' of Supplementary Table 1),run:Lestaurtinib_02795_R2,Plate:MR022): 80.2 nM
- potency estimated from few doses ([1]; compound concentrations:100 nM and 1000 nM (sheet 'Lestaurtinib' of Supplementary Table 1),run:Lestaurtinib_02795_R3,Plate:MR022): 211 nM
- potency estimated from few doses ([1]; compound concentrations:100 nM and 1000 nM (sheet 'Lestaurtinib' of Supplementary Table 1),run:Lestaurtinib_02802_R1,Plate:MR029): 84.3 nM
- potency estimated from few doses ([1]; compound concentrations:100 nM and 1000 nM (sheet 'Lestaurtinib' of Supplementary Table 1),run:Lestaurtinib_02802_R2,Plate:MR029): 91.6 nM
- potency estimated from few doses ([1]; compound concentrations:100 nM and 1000 nM (sheet 'Lestaurtinib' of Supplementary Table 1),run:Lestaurtinib_02802_R3,Plate:MR029): 91.6 nM
- potency estimated from few doses ([1]; compound concentrations:100 nM and 1000 nM (sheet 'Lestaurtinib' of Supplementary Table 1),run:Lestaurtinib_02896_R1,Plate:MR030): 73.7 nM
- potency estimated from few doses ([1]; compound concentrations:100 nM and 1000 nM (sheet 'Lestaurtinib' of Supplementary Table 1),run:Lestaurtinib_02896_R2,Plate:MR030): 70 nM
- potency estimated from few doses ([1]; compound concentrations:100 nM and 1000 nM (sheet 'Lestaurtinib' of Supplementary Table 1),run:Lestaurtinib_02896_R3,Plate:MR030): 66.7 nM
- potency estimated from few doses ([1]; compound concentrations:100 nM and 1000 nM (sheet 'Lestaurtinib' of Supplementary Table 1),run:Lestaurtinib_03172_R2,Plate:MR031): 83.5 nM
- potency estimated from few doses ([1]; compound concentrations:100 nM and 1000 nM (sheet 'Lestaurtinib' of Supplementary Table 1),run:Lestaurtinib_03172_R3,Plate:MR031): 94.3 nM
- potency estimated from few doses ([1]; compound concentrations:100 nM and 1000 nM (sheet 'Lestaurtinib' of Supplementary Table 1),run:Lestaurtinib_03260_R3,Plate:MR033): 67.9 nM
- potency estimated from few doses ([2]; compound concentrations:100 nM and 1000 nM (sheet 'Lestaurtinib' of Supplementary Table 1),run:Lestaurtinib_02339_R1,Plate:MR001): 97.9 nM
- potency estimated from few doses ([2]; compound concentrations:100 nM and 1000 nM (sheet 'Lestaurtinib' of Supplementary Table 1),run:Lestaurtinib_02339_R2,Plate:MR001): 65.8 nM
- potency estimated from few doses ([2]; compound concentrations:100 nM and 1000 nM (sheet 'Lestaurtinib' of Supplementary Table 1),run:Lestaurtinib_02339_R3,Plate:MR001): 47 nM
- potency estimated from few doses ([2]; compound concentrations:100 nM and 1000 nM (sheet 'Lestaurtinib' of Supplementary Table 1),run:Lestaurtinib_02364_R1,Plate:MR002): 75.2 nM
- potency estimated from few doses ([2]; compound concentrations:100 nM and 1000 nM (sheet 'Lestaurtinib' of Supplementary Table 1),run:Lestaurtinib_02364_R2,Plate:MR002): 58.2 nM
- potency estimated from few doses ([2]; compound concentrations:100 nM and 1000 nM (sheet 'Lestaurtinib' of Supplementary Table 1),run:Lestaurtinib_02367_R1,Plate:MR003): 83.4 nM
- potency estimated from few doses ([2]; compound concentrations:100 nM and 1000 nM (sheet 'Lestaurtinib' of Supplementary Table 1),run:Lestaurtinib_02367_R3,Plate:MR003): 76.1 nM
- potency estimated from few doses ([2]; compound concentrations:100 nM and 1000 nM (sheet 'Lestaurtinib' of Supplementary Table 1),run:Lestaurtinib_02381_R1,Plate:MR004): 44.2 nM
- potency estimated from few doses ([2]; compound concentrations:100 nM and 1000 nM (sheet 'Lestaurtinib' of Supplementary Table 1),run:Lestaurtinib_02381_R2,Plate:MR004): 58 nM
- potency estimated from few doses ([2]; compound concentrations:100 nM and 1000 nM (sheet 'Lestaurtinib' of Supplementary Table 1),run:Lestaurtinib_02407_R1,Plate:MR005): 74.7 nM
- potency estimated from few doses ([2]; compound concentrations:100 nM and 1000 nM (sheet 'Lestaurtinib' of Supplementary Table 1),run:Lestaurtinib_02407_R3,Plate:MR005): 65.8 nM
- potency estimated from few doses ([2]; compound concentrations:100 nM and 1000 nM (sheet 'Lestaurtinib' of Supplementary Table 1),run:Lestaurtinib_02422_R1,Plate:MR006): 64.3 nM
- potency estimated from few doses ([2]; compound concentrations:100 nM and 1000 nM (sheet 'Lestaurtinib' of Supplementary Table 1),run:Lestaurtinib_02422_R2,Plate:MR006): 68.1 nM
- potency estimated from few doses ([2]; compound concentrations:100 nM and 1000 nM (sheet 'Lestaurtinib' of Supplementary Table 1),run:Lestaurtinib_02422_R3,Plate:MR006): 67.9 nM
- potency estimated from few doses ([2]; compound concentrations:100 nM and 1000 nM (sheet 'Lestaurtinib' of Supplementary Table 1),run:Lestaurtinib_02438_R1,Plate:MR008): 49.4 nM
- potency estimated from few doses ([2]; compound concentrations:100 nM and 1000 nM (sheet 'Lestaurtinib' of Supplementary Table 1),run:Lestaurtinib_02438_R2,Plate:MR008): 63.9 nM
- potency estimated from few doses ([2]; compound concentrations:100 nM and 1000 nM (sheet 'Lestaurtinib' of Supplementary Table 1),run:Lestaurtinib_02438_R3,Plate:MR008): 64.3 nM
- potency estimated from few doses ([2]; compound concentrations:100 nM and 1000 nM (sheet 'Lestaurtinib' of Supplementary Table 1),run:Lestaurtinib_02443_R1,Plate:MR009): 67.3 nM
- potency estimated from few doses ([2]; compound concentrations:100 nM and 1000 nM (sheet 'Lestaurtinib' of Supplementary Table 1),run:Lestaurtinib_02443_R2,Plate:MR009): 58.1 nM
- potency estimated from few doses ([2]; compound concentrations:100 nM and 1000 nM (sheet 'Lestaurtinib' of Supplementary Table 1),run:Lestaurtinib_02443_R3,Plate:MR009): 63.3 nM
- potency estimated from few doses ([2]; compound concentrations:100 nM and 1000 nM (sheet 'Lestaurtinib' of Supplementary Table 1),run:Lestaurtinib_02473_R1,Plate:MR010): 52.6 nM
- potency estimated from few doses ([2]; compound concentrations:100 nM and 1000 nM (sheet 'Lestaurtinib' of Supplementary Table 1),run:Lestaurtinib_02473_R2,Plate:MR010): 60.5 nM
- potency estimated from few doses ([2]; compound concentrations:100 nM and 1000 nM (sheet 'Lestaurtinib' of Supplementary Table 1),run:Lestaurtinib_02473_R3,Plate:MR010): 69.9 nM
- potency estimated from few doses ([2]; compound concentrations:100 nM and 1000 nM (sheet 'Lestaurtinib' of Supplementary Table 1),run:Lestaurtinib_02482_R3,Plate:MR011): 54.1 nM
- potency estimated from few doses ([2]; compound concentrations:100 nM and 1000 nM (sheet 'Lestaurtinib' of Supplementary Table 1),run:Lestaurtinib_02487_R1,Plate:MR012): 58.2 nM
- potency estimated from few doses ([2]; compound concentrations:100 nM and 1000 nM (sheet 'Lestaurtinib' of Supplementary Table 1),run:Lestaurtinib_02496_R1,Plate:MR013): 79.9 nM
- potency estimated from few doses ([2]; compound concentrations:100 nM and 1000 nM (sheet 'Lestaurtinib' of Supplementary Table 1),run:Lestaurtinib_02496_R2,Plate:MR013): 82.7 nM
- potency estimated from few doses ([2]; compound concentrations:100 nM and 1000 nM (sheet 'Lestaurtinib' of Supplementary Table 1),run:Lestaurtinib_02496_R3,Plate:MR013): 62.6 nM
- potency estimated from few doses ([2]; compound concentrations:100 nM and 1000 nM (sheet 'Lestaurtinib' of Supplementary Table 1),run:Lestaurtinib_02566_R2,Plate:MR014): 99.9 nM
- potency estimated from few doses ([2]; compound concentrations:100 nM and 1000 nM (sheet 'Lestaurtinib' of Supplementary Table 1),run:Lestaurtinib_02572_R2,Plate:MR015): 67.3 nM
- potency estimated from few doses ([2]; compound concentrations:100 nM and 1000 nM (sheet 'Lestaurtinib' of Supplementary Table 1),run:Lestaurtinib_02577_R1,Plate:MR016): 81.4 nM
- potency estimated from few doses ([2]; compound concentrations:100 nM and 1000 nM (sheet 'Lestaurtinib' of Supplementary Table 1),run:Lestaurtinib_02577_R2,Plate:MR016): 61.5 nM
- potency estimated from few doses ([2]; compound concentrations:100 nM and 1000 nM (sheet 'Lestaurtinib' of Supplementary Table 1),run:Lestaurtinib_02577_R3,Plate:MR016): 56.2 nM
- potency estimated from few doses ([2]; compound concentrations:100 nM and 1000 nM (sheet 'Lestaurtinib' of Supplementary Table 1),run:Lestaurtinib_02584_R1,Plate:MR017): 49.6 nM
- potency estimated from few doses ([2]; compound concentrations:100 nM and 1000 nM (sheet 'Lestaurtinib' of Supplementary Table 1),run:Lestaurtinib_02584_R2,Plate:MR017): 50.5 nM
- potency estimated from few doses ([2]; compound concentrations:100 nM and 1000 nM (sheet 'Lestaurtinib' of Supplementary Table 1),run:Lestaurtinib_02584_R3,Plate:MR017): 79.4 nM
- potency estimated from few doses [2, 3]: 73.5 nM
- potency estimated from few doses ([2]; compound concentrations:100 nM and 1000 nM (sheet 'Lestaurtinib' of Supplementary Table 1),run:Lestaurtinib_02601_R2,Plate:MR018): 93.1 nM
- potency estimated from few doses [2, 4]: 63.8 nM
- potency estimated from few doses [2, 5]: 79.4 nM
- potency estimated from few doses [2, 6]: 83.8 nM
- potency estimated from few doses [2, 7]: 87.5 nM
- potency estimated from few doses ([2]; compound concentrations:100 nM and 1000 nM (sheet 'Lestaurtinib' of Supplementary Table 1),run:Lestaurtinib_02624_R1,Plate:MR020): 87.4 nM
- potency estimated from few doses [2, 8]: 94.5 nM
- potency estimated from few doses [2, 9]: 93.4 nM
- potency estimated from few doses ([2]; compound concentrations:100 nM and 1000 nM (sheet 'Lestaurtinib' of Supplementary Table 1),run:Lestaurtinib_02724_R1,Plate:MR021): 90.7 nM
- potency estimated from few doses ([2]; compound concentrations:100 nM and 1000 nM (sheet 'Lestaurtinib' of Supplementary Table 1),run:Lestaurtinib_02724_R2,Plate:MR021): 92.1 nM
- potency estimated from few doses [2, 10]: 78.5 nM
- potency estimated from few doses [2, 11]: 83.9 nM
- potency estimated from few doses ([2]; compound concentrations:100 nM and 1000 nM (sheet 'Lestaurtinib' of Supplementary Table 1),run:Lestaurtinib_02741_R2,Plate:MR023): 80 nM
- potency estimated from few doses ([2]; compound concentrations:100 nM and 1000 nM (sheet 'Lestaurtinib' of Supplementary Table 1),run:Lestaurtinib_02741_R3,Plate:MR023): 69.3 nM
- potency estimated from few doses [2, 12]: 74.4 nM
- potency estimated from few doses ([2]; compound concentrations:100 nM and 1000 nM (sheet 'Lestaurtinib' of Supplementary Table 1),run:Lestaurtinib_02752_R2,Plate:MR025): 57.7 nM
